Hits are enriched below; roughly 2.6% of the tested compounds scored in any of these assays.
Nrf2 block = Nrf2 qHTS screen for inhibitors; AID 504444, 2011; 2.1% of 360,000 active; Potency, µM (titrated, usually from 46 µM), usual class: inhibitors; A549 ARE-Fluc reporter, luciferase luminescence, 18-24 h; also: nearly all actives have a fitted effect of over 60% in size
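Quantitative HTS in A549 cells stably bearing an antioxidant response element-firefly luciferase construct. Inhibition of Nrf2-driven transcription was scored by luminescence after 18-24 h of compound exposure at 37 °C.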
Nrf2 activator = qHTS of Nrf2 Activators | AREc32 ARE-luciferase reporter (MCF7-derived line), luminescence, 24 h | Potency, µM (highest dose often 46.1 µM), usual class: activators | 0.31% of 410,000 active | AID 624171, 2012; also: nearly all actives have a fitted effect of over 65% in size
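AREc32_Fluc, 1000 cells/well, OPTI-MEM + 5% FBS, o/n 37 deg C 5% CO2; 23 nL cpd by pin tool, 24 hr; Steady-Glo 30 min RT, luminescence.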
A-T KAP1 phos = qHTS Assay for Identifying a Potential Treatment of Ataxia-Telangiectasia | Potency, µM (doses to about 57.5 µM), usual class: activators | AID 485349, 2010 | 0.19% of 320,000 active | F2112 A-T fibroblasts, KAP-1 phosphorylation AlphaLISA; neocarzinostatin DNA damage 30 min before lysis; also: nearly all actives have a fitted effect of over 45% in size
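hTERT-immortalized A-T patient fibroblasts (F2112), 500 cells/well in OPTI-MEM, 1% FBS, got compounds for 60 min, then NCS for 30 min at 37C. Lysates were then assayed for phospho-KAP-1 by AlphaLISA (anti-pKAP1 donor, anti-KAP1 acceptor beads), 6 hr at 25C.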
A549 tox = Nrf2 qHTS screen for inhibitors: counterscreen for cytotoxicity. 0.16% of 390,000 active. AID 504648, 2011. Potency, µM (doses to about 46 µM), most hits filed as inhibitors. A549 ARE-Fluc cells, CellTiter-Fluor viability, 18-24 h
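Cytotoxicity counterscreen: CellTiter-Fluor fluorescence was measured in A549 ARE_Fluc cells after 18-24 h of compound exposure in a concentration series. The subsequent BugLite luminescent read reports ARE-luciferase activity.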
CCT chaperon mod = High-Throughput Screening for Modulators of Cytosolic Chaperonin Activity; purified chaperonin ATPase assay, HTRF ADP detection, 30 min; 0.3% of 360,000 active; AID 651819, 2012; activity change, % (no concentration beside the values), hits read low; in the data active = activity change below about -30%
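TRiC (40 or 20 nM final, by batch activity) in 30 mM Tris pH 7.4, 100 mM KCl, 5 mM MgCl2, 1 mM DTT was treated with compound at 76 uM single dose, then 10 uM ATP, 30 min at 37 °C. ADP was read by HTRF Transcreener.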
TCR act = Activators of T cell receptors: qHTS campaign | primary human leukocytes, anti-CD3, IL-2 HTRF, 48 h | Potency, µM (titrated, usually from 9.22 µM), actives largely listed as activators | 330,000 tested, under 10 active
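Primary human leukocytes incubated 48 hr with anti-CD3 beads plus compound, without co-stimulation. Secreted IL-2 measured by HTRF (europium cryptate/d2 anti-IL-2 pair, 320 nm excitation, 665 nm emission).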
Numbers stand for hits; i = inactive; ? = inconclusive; nt = no result shown. Unless noted, calls follow the shape of the dose curve; as a rule, active = well fitted curve in the direction sought with a large enough effect; inconclusive = small, poorly fitted or top-dose-only effect, or another doubt; inactive = no such curve, though single readings can be large; an effect the other way counts as inactive or inconclusive.

SMILES | Nrf2 block | Nrf2 activator | A-T KAP1 phos | A549 tox | CCT chaperon mod | TCR act
CCC(=NCc1ccc2c(c1)OCO2)c1c(O)n(C)c(=O)n(C)c1=O | ? | i | i | i | i | nt
C=CC[C@H](CC(=O)N(CCO)Cc1ccccc1)C(=O)NC[C@H](OC(=O)[C@@H](CC=C)CC(=O)OC(C)(C)C)c1ccccc1 | 18µM | i | i | ? | i | i
CCCCn1c(O)c(C(CC)=Nc2ccc(OC)cc2OC)c(=O)[nH]c1=O | ? | i | i | i | i | i
O=C1NC(=O)N(Cc2ccc(F)cc2)C(=O)/C1=C\c1ccc(N2CCCC2)cc1 | i | i | i | i | i | i
C[n+]1cc(P(=S)(c2ccccc2)c2ccccc2)n2ccccc21 | i | nt | nt | i | nt | nt
C[C@H]1CCCC(=O)CCC/C=C/c2cc(O)cc(O)c2C(=O)O1 | i | i | i | i | i | i
COC(=O)C1=C(c2ccc3ccccc3c2)C[C@@H]2CC[C@H]1N2C(=O)NCc1ccc(C(F)(F)F)cc1 | 23µM | i | i | i | i | i
CCCCn1c(O)c(C(CC)=Nc2ccc(OCC)cc2)c(=O)[nH]c1=O | 13µM | i | i | i | i | i
CCOC(=O)Cn1c(=O)oc2cc(S(=O)(=O)N3CCN(c4ccccc4F)CC3)ccc21 | i | i | nt | ? | nt | nt
CC(C)(C)c1nc(N2CCN(C(=O)c3ccco3)CC2)c2nnn(Cc3ccccc3Cl)c2n1 | 18.4µM | i | i | i | i | i
COc1nc(NC2CCCCC2)nc(NC(C)(C)C)n1 | ? | i | nt | i | i | i
CCCCCCCC(=O)OCC(COC(=O)CCCCCCC)OC(=O)CCCCCCC | ? | i | i | i | i | i
CN(CC(=O)Nc1cccc(F)c1)CC(=O)Nc1cccc(S(=O)(=O)N(C)c2ccccc2)c1 | ? | i | nt | i | i | i
CN(Cc1ccccc1)C(=O)Cn1c(=O)oc2cc(S(=O)(=O)NCc3ccccc3)ccc21 | 18µM | i | i | i | i | i
COc1ccc2[nH]cc(CCN=C(NC(=O)c3ccccc3OC)Nc3nc(C)cc(C)n3)c2c1 | ? | i | nt | i | nt | nt
Cc1cc[n+](Cc2ccccc2)cc1 | 18µM | i | i | i | i | i
Cc1nccc2c1[nH]c1ccc(Br)cc12 | i | i | i | i | i | i
CC[n+]1c(-c2ccccc2)c2cc(N)ccc2c2ccc(N)cc21 | 14.6µM | i | nt | ? | i | i
CCOc1ccc(NCc2cccn2-c2nnc(N3CCC(C(=O)NC(C)c4ccccc4)CC3)s2)cc1 (centres undefined) | ? | i | nt | i | nt | nt
C[C@]12CCC3C(CC[C@H]4[C@@H](O)[C@H](O)CC[C@]34C)C1CCC2=O (some centres undefined) | i | i | nt | i | i | i
Cc1ccc(C)c(NP(=O)(Oc2ccccc2)Oc2ccccc2)c1 | 20.6µM | i | nt | ? | i | i
O=C(CC1CCCCC1)N1CCC(c2nc(-c3ccc(S(=O)(=O)N4CCCC4)cc3)no2)CC1 | 20.6µM | i | i | i | i | i
CCCCCCC(=O)N/N=C/c1c(O)n(C(C)CC)c(=S)[nH]c1=O (centres undefined) | 15µM | i | i | i | i | i
C=CCN1C(=O)C2(C(C(=O)OC)=C(N)Oc3c2c(=O)oc2ccccc32)c2ccccc21 (centres undefined) | i | nt | nt | i | nt | nt
Cc1ccc2c(c1)C1CN(C)CCC1N2C(=O)c1ccccc1NS(=O)(=O)c1cccc(C(F)(F)F)c1 (centres undefined) | ? | i | i | ? | i | i
COc1ccc2c(c1)c(CC(=O)Nc1c(C)cccc1C)c(C)n2C(=O)c1ccc(Cl)cc1 | 23.1µM | i | nt | i | nt | nt
Cc1ccc(S(=O)(=O)N2CCC(=O)N(CCOC(=O)Nc3cccc(Cl)c3)CC2)cc1 | ? | i | i | i | i | i

Assay outcomes from PubChem.
